In PubChem BioAssay (NCATS):
Records with an inconclusive call do not appear.

assay: qHTS Assay for Lipid Storage Modulators (AID 1519); settings: Drosophila S3 cells, BODIPY lipid droplet/cell ratio, laser cytometry; measured here: cell count channel max response; cells loaded with oleic acid
Procedure, shortened: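 Cells seeded at 5,000 per well were treated with compounds over a concentration series and loaded with oleic acid (400 uM, as added). Lipid droplet fluorescence (488 nm excitation, 500-530 nm channel) was read by laser-scanning cytometry and normalized to 20 uM Triacsin C.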

Compound	max response [%]
COC(=O)c1c(OC)cc2c(c1C)Oc1c(Cl)c(OC(C)=O)c(Cl)c(C)c1C(=O)O2	2.97
N#C/C(=C\c1ccc(O)c(O)c1)C(=O)NCCCCc1ccccc1	21.1
CC(=O)Oc1ccc2c(c1)CCC1C2CC[C@]2(C)C(OC(C)=O)CCC12 (stereo partly drawn)	4
COc1ccc2c(c1)OCc1c-2oc2cc(OC)ccc12	-1.79
O=c1cc(-c2ccc(O)c(O)c2)oc2cc(OC3OC(CO)C(O)C(O)C3O)cc(O)c12 (stereo not drawn)	6.89
Cc1ccccc1-c1ccc2ncnc(N(C)Cc3ccco3)c2c1	20.6
CC1=CC2C(CC1=O)C(C)=CCC2C(C)C (stereo not drawn)	3.62
CC(=O)Oc1ccc2c(c1C(C)C)CCC1C(C)(C)CCC[C@@]21C (stereo partly drawn)	13.7
COc1cc(C/C=C/c2ccccc2)c(OC)cc1O	4.35
COC(=O)CCCOc1ccc(Cl)cc1Cl	14
C#C[C@]1(OC(C)=O)CCC2C3CCC4=CC(=O)CCC4C3CC[C@]21C (stereo partly drawn)	-10.7
COC(=O)c1c(OC)cc2c(c1C)Oc1c(Cl)c(O)c(Cl)c(C)c1C(=O)O2	-4.22
CCOC(=O)c1c(C)cc(OC)cc1O	3.28
COc1cccc(-c2cncnc2NCc2ccc(OC)cc2OC)c1	3.12
CC1(C)[C@@H](O)CC[C@]2(C)C3C(=O)C=C4C5C[C@@](C)(C(=O)O)CC[C@]5(C)CC[C@@]4(C)[C@]3(C)CC[C@@H]12 (stereo partly drawn)	8.09
CN(Cc1ccco1)c1nc(-c2ccccc2Cl)nc2ccccc12	14.1
COc1cc(-c2coc3cc(OCc4ccccc4)c(OC)c(O)c3c2=O)cc(O)c1OC	-3.67
CC(=O)OC1CC2C(C)(C)CCC(=O)[C@@]2(C)C2CC[C@@]3(C)C(c4ccoc4)OC(=O)C4OC43[C@]12C (stereo partly drawn)	0.203
